Growth data for 8 compounds are collected here from PubChem BioAssay (NCI).

Compounds without any hit were thinned out: in the full panel of roughly 83,000, 20% have a hit.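 Results are percent growth after 48 hours of single-concentration exposure. 100 means growth as in untreated cells, lower positive values show inhibition; negative values down to -100 show cell death.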 A number with no mark means an inactive call. Activity calls are given as the source filed them. Rule for the calls: active = growth percent below 10; inactive = the rest.

Among the test systems are NCI-H23 lung; NCI-H226 lung; NCI-H322M lung; HOP-62 NSCLC; HOP-92 NSCLC; NCI-H522 lung; A549/ATCC NSCLC; 786-0 renal; COLO 205 colon; DU-145 prostate; K-562 leukemia; MALME-3M melanoma; MDA-MB-231 breast; RXF 393 renal; SF-268 CNS; SF-295 CNS; SF-539 CNS; UACC-257 melanoma; M14 melanoma; NCI-H460 lung.
Assay in all cases: NCI-60 one-dose screen, 48 h (100 = growth as untreated, 0 = no growth, -100 = all killed)
Common to all, as to conditions: 10 µM unless noted

On to `Cc1[nH]c(C(=O)Nc2ccc(C(N)=O)cc2NC(C)C)c(Cl)c1Cl`, for which the growth is 85.8% in the test with NCI-H23 lung; 91.6% in the test with NCI-H226 lung; 98.7% in the test with NCI-H322M lung; 104% in the test with HOP-62 NSCLC; 72.7% in the test on HOP-92 NSCLC; 79.3% in the test with NCI-H522 lung. Further, the growth was 85.5% in the test with A549/ATCC NSCLC; 91.1% in the test with 786-0 renal; 122% with COLO 205 colon; 100% in the test on DU-145 prostate; 85.8% with K-562 leukemia; 94.4% with MALME-3M melanoma. Further, the growth was 90.1% in the test on MDA-MB-231 breast; 94.7% in the test with RXF 393 renal; 86.5% with SF-268 CNS; 100% with SF-295 CNS; 92.8% in the test on SF-539 CNS; 96.2% in the test on UACC-257 melanoma. The growth with M14 melanoma was 87.6%.

As to `Nc1c(C(=O)Nc2cccc3ncccc23)sc2nc3c(cc12)C(=O)CCC3`, the growth with NCI-H23 lung is 53.8%; in the test with NCI-H226 lung, 62.2%; with NCI-H322M lung, 62.2%; with HOP-62 NSCLC, 39%; in the test with HOP-92 NSCLC it was 41.8%; in the test on NCI-H522 lung, 11.1%. The growth is 49.6% with A549/ATCC NSCLC; 56.5% with 786-0 renal; 45.9% with COLO 205 colon; 69.9% in the test with DU-145 prostate; 31.1% in the test on K-562 leukemia; 74.8% in the test with MALME-3M melanoma. Also, the growth in the test with MDA-MB-231 breast is 58%; in the test on RXF 393 renal, 29.3%; in the test on SF-268 CNS, 71%; in the test on SF-295 CNS it was 21.3%; with SF-539 CNS it was 51.8%; with UACC-257 melanoma it was 41.6%. Also, the growth in the test with M14 melanoma is 50.5%.

As for `O=C(CSc1nc2ccc([N+](=O)[O-])cc2[nH]1)Nc1ccc(Br)cc1`, the growth with NCI-H23 lung is 44.1%; in the test on NCI-H226 lung, 47.9%; with NCI-H322M lung, 86.7%; in the test on HOP-62 NSCLC, 50.9%; in the test on HOP-92 NSCLC it was -8.92% (active); with NCI-H522 lung, 20.9%. Also, the growth with A549/ATCC NSCLC was 44.5%; in the test with 786-0 renal it was 48.3%; with COLO 205 colon it was 41.2%; in the test with DU-145 prostate it was 62.2%; in the test on K-562 leukemia, 26.9%; with MALME-3M melanoma, 40.9%. In addition, the growth in the test with MDA-MB-231 breast was 67.7%; in the test on RXF 393 renal, 85.5%; in the test with SF-268 CNS it was 65.5%; in the test on SF-295 CNS, 56.5%; in the test on SF-539 CNS, 70.5%; in the test on UACC-257 melanoma, 37.7%. Also, in the test with M14 melanoma, the growth was 50.1%.

Take `O=C(Cn1cc(CN2C(=O)c3ccccc3S2(=O)=O)nn1)Nc1cccc(Cl)c1`: the growth with NCI-H23 lung is 97.1%; with NCI-H226 lung, 117%; in the test on NCI-H322M lung, 99%; in the test with HOP-62 NSCLC, 125%; with HOP-92 NSCLC, 105%; in the test with NCI-H522 lung it was 93.9%. Moreover, the growth is 111% with A549/ATCC NSCLC; 115% in the test on 786-0 renal; 114% with COLO 205 colon; 109% in the test with DU-145 prostate; 103% in the test with K-562 leukemia; 99.6% with MALME-3M melanoma. Besides, the growth in the test on MDA-MB-231 breast was 115%; in the test with RXF 393 renal it was 106%; in the test on SF-268 CNS, 99.4%; in the test on SF-295 CNS, 115%; with SF-539 CNS it was 110%; in the test with UACC-257 melanoma, 113%. Further, in the test with M14 melanoma, the growth is 100%.

`CC1(C)O[C@H]2OC3CCC(=O)CC3(O)[C@H]2O1` (some centres not stated): the growth with NCI-H23 lung is 99.2%; in the test on NCI-H226 lung, 102%; in the test with NCI-H322M lung, 101%; in the test with HOP-62 NSCLC, 95.8%; in the test with HOP-92 NSCLC, 79.8%; in the test on NCI-H522 lung, 92.4%. The growth with A549/ATCC NSCLC is 95.9%; with 786-0 renal, 99.5%; in the test with COLO 205 colon, 105%; with DU-145 prostate, 107%; in the test with K-562 leukemia, 94.8%; in the test with MALME-3M melanoma it was 104%. The growth in the test on MDA-MB-231 breast is 113%; in the test with RXF 393 renal, 104%; in the test on SF-268 CNS, 99.3%; in the test on SF-295 CNS, 110%; in the test on SF-539 CNS, 105%; with UACC-257 melanoma, 96.5%. Further, in the test with M14 melanoma, the growth is 99.9%.

`O=C(/C=C/C12c3ccccc3C(c3ccccc31)C1C(=O)NC(=O)C12)c1ccc(F)cc1` (configuration not stated): the growth is 9.23% (active) in the test with NCI-H23 lung; 36.9% with NCI-H226 lung; -4.89% (active) in the test with NCI-H322M lung; -45.3% (active) in the test with HOP-62 NSCLC; 2.15% (active) in the test on NCI-H460 lung; 2.09% (active) in the test on NCI-H522 lung. The growth is 10.6% in the test on A549/ATCC NSCLC; -9.86% (active) in the test on 786-0 renal; -45.4% (active) with COLO 205 colon; 22.2% in the test on DU-145 prostate; 6.1% (active) in the test on K-562 leukemia; 20.2% in the test on MALME-3M melanoma. Also, the growth was 11.9% in the test with MDA-MB-231 breast; -35.4% (active) in the test with RXF 393 renal; 31.3% in the test with SF-268 CNS; 11.5% in the test with SF-295 CNS; 6.05% (active) in the test on SF-539 CNS; 27.3% in the test with UACC-257 melanoma. In the test on M14 melanoma, the growth is 10.2%.

As for `CC[C@@H](c1ccc2cc(OC)ccc2c1)C(C)(C)C(=O)F`, the growth with NCI-H23 lung was 93.4%; with NCI-H226 lung it was 103%; in the test with NCI-H322M lung it was 124%; in the test with HOP-62 NSCLC, 90.8%; with HOP-92 NSCLC, 95.1%; in the test with NCI-H522 lung, 104%. Besides, the growth is 92.5% with A549/ATCC NSCLC; 109% in the test with 786-0 renal; 90.2% in the test on COLO 205 colon; 104% with DU-145 prostate; 104% with K-562 leukemia; 97.1% in the test with MALME-3M melanoma. In addition, the growth in the test with MDA-MB-231 breast is 106%; in the test on RXF 393 renal, 98.6%; in the test with SF-268 CNS it was 113%; in the test with SF-295 CNS, 98.7%; with SF-539 CNS, 103%; with UACC-257 melanoma, -0.544% (active). Also, in the test with M14 melanoma, the growth was 99.2%.

As to `N#CCC1=NC(c2cccs2)=Nc2ccccc2S1`, the growth in the test on NCI-H23 lung was 94.6%; with NCI-H226 lung, 82.4%; in the test with NCI-H322M lung, 101%; in the test with HOP-62 NSCLC, 89.6%; in the test with NCI-H460 lung, 97.7%; in the test on NCI-H522 lung it was 57.4%. The growth in the test with A549/ATCC NSCLC is 96%; in the test with 786-0 renal it was 98.6%; in the test with COLO 205 colon it was 107%; in the test with DU-145 prostate it was 109%; in the test with K-562 leukemia, 86.5%; with MALME-3M melanoma it was 99%. The growth with MDA-MB-231 breast is 90.1%; in the test with RXF 393 renal, 105%; in the test on SF-268 CNS it was 94%; in the test with SF-295 CNS, 103%; in the test on SF-539 CNS it was 101%; in the test with UACC-257 melanoma, 94.4%. For the same compound, the growth in the test with M14 melanoma was 94%.
